In PubChem BioAssay (EPA / NIEHS):
Inconclusive results are not listed. Active and inactive are the calls of the source. Rule for the calls, unless noted: active = hit-call score of the fitted dose curve at least 0.9, where 1 is the maximum; inconclusive = response in the unintended direction; inactive = score below 0.9.

Tests used:
[1] = Tanguay_ZF_120hpf_JAW_legacy: (Legacy) Oregon State University Tanguay Lab 120 Hour Post-fertilization zebrafish Assay for Jaw Malformation (AID 2283638)
Method in brief: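 Binary jaw-malformation call at 120 hpf by brightfield microscopy. Embryos (Tropical 5D strain, chorion removed at 4 hpf) were dosed statically at 6 hpf, one per well, at 28C with 0.64% DMSO. Embryos that died were not scored.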

[2] = Tanguay_ZF_120hpf_OTIC_legacy: (Legacy) Oregon State University Tanguay Lab 120 Hour Post-fertilization zebrafish Assay for Otic Vesicle Malformation (AID 2283639)
Method in brief: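 Wild-type zebrafish larvae, whole-embryo exposure from early stage to 120 hpf at 28C. Binary brightfield scoring of otic vesicle morphology, fitted in the positive direction against the DMSO baseline.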

[3] = Tanguay_ZF_120hpf_PE_legacy: (Legacy) Oregon State University Tanguay Lab 120 Hour Post-fertilization zebrafish Assay for Pericardial Edema (AID 2283640)
Method in brief: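 Scoring was binary, by brightfield microscopy at 120 hpf, and skipped where mortality occurred. Wild-type embryos were kept under sealed, foil-covered static exposure at 28C in 0.64% (vol/vol) DMSO.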

[4] = Tanguay_ZF_120hpf_BRAI_legacy: (Legacy) Oregon State University Tanguay Lab 120 Hour Post-fertilization zebrafish Assay for Brain Malformation (AID 2283641)
Method in brief: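 Binary brightfield scoring of brain malformation at 120 hpf in Tropical 5D larvae held under static exposure at 28C (0.64% v/v DMSO), non-mortality endpoints skipped if dead. Positive control: 5uM trimethyltin chloride; fit versus DMSO.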

[5] = Tanguay_ZF_120hpf_PFIN_legacy: (Legacy) Oregon State University Tanguay Lab 120 Hour Post-fertilization zebrafish Assay for Pectoral Fin Malformation (AID 2283648);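 note: each larva judged yes or no for fin defect by brightfield with dead larvae skipped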
Method in brief: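 Pectoral fin malformation was recorded as a binary endpoint at 120 hpf in wild-type Tropical 5D larvae, which had been dechorionated and exposed statically from 6 hpf at 28C in 0.64% DMSO. Dead embryos were excluded.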

[6] = Tanguay_ZF_120hpf_PIG_legacy: (Legacy) Oregon State University Tanguay Lab 120 Hour Post-fertilization zebrafish Assay for Pigmentation Malformation (AID 2283650)
Method in brief: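 Pigment malformation recorded as a binary call at 120 hpf in zebrafish (Tropical 5D) exposed singly from 6 hpf after pronase dechorionation. Static, sealed, 28C exposure, 0.64% DMSO; mortality excludes scoring; positive-direction fit against DMSO.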

[7] = Tanguay_ZF_120hpf_CIRC_legacy: (Legacy) Oregon State University Tanguay Lab 120 Hour Post-fertilization zebrafish Assay for Circulatory Malformation (AID 2283651)
Method in brief: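 Binary circulatory-malformation call at 120 hpf via brightfield imaging, relative to DMSO controls. Embryos (5D strain, chorion removed) received static, light-shielded exposure at 28C.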

[8] = Tanguay_ZF_120hpf_SOMI_legacy: (Legacy) Oregon State University Tanguay Lab 120 Hour Post-fertilization zebrafish Assay for Somite Malformation (AID 2283647)
Method in brief: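 Binary somite-defect scoring at 120 hpf, omitted for embryos that died, in wild-type (Tropical 5D) zebrafish with chorion removed by pronase at 4 hpf; static exposure began 6 hpf, single embryos per well, 28C, 0.64% DMSO; fitted positive versus DMSO.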

[9] = Tanguay_ZF_120hpf_CFIN_legacy: (Legacy) Oregon State University Tanguay Lab 120 Hour Post-fertilization zebrafish Assay for Caudal Fin Malformation (AID 2283649)
Method in brief: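 Binary brightfield scoring of caudal fin defects at 120 hpf after static, light-shielded exposure at 28C from 6 hpf. Tropical 5D embryos, chorion removed with pronase at 4 hpf, final DMSO 0.64%.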

[10] = read-out: kallikrein-3 (KLK3), KLK3 (gene 354); assay: LTEA_HepaRG_KLK3: Life Technologies and Expression Analysis (LTEA) Assay for kallikrein-3 (KLK3) using HepaRG (AID 2283652; active = hit-call score of the fitted dose curve at least 0.9, where 1 is the maximum; inactive = score below 0.9); details: mRNA level, 48 h; actives raise or lower the signal
Experimental: LTEA_HepaRG is a cell based, multiplexed-readout assay that uses HepaRG, a human liver cell line, with measurements taken at 48 hours after chemical dosing on a 96-well plate.LTEA_HepaRG_KLK3 is one of 102 assay component(s) measured in the LTEA HepaRG cell culture assay. It is a marker of Cellular remodeling.Data from the assay component LTEA_HepaRG_KLK3 was analyzed into 1 endpoint. This assay endpoint, LTEA_HepaRG_KLK3, was analyzed with bidirectional fitting relative to DMSO as the negative control and baseline of activity. Using a type of inducible reporter, measures of mRNA induction for gain or loss-of-signal activity can be used to understand regulation of transcription factor activity. To generalize the intended target to other relatable targets, this assay endpoint is annotated to the protease intended target family, where the subfamily is Cellular remodeling.
A total of 1060 chemcials from the ToxCast library were tested in eight-point concentration-response experiments. Cell culture and cytotoxicity assays were conducted at Thermo Fisher Scientific's Custom Services facility (Madison, WI). A single lot of human HepaRG cells (Thermo Fisher Scientific, Frederick, MD) was used for the cell culture experiments. 96-well format collagen type I coated plates of human HepaRG cells were prepared using established methods. Briefly, cryopreserved HepaRG cells were thawed, plated at a density of approximately 100,000 cells/well in HepaRG Thaw, Plate, and General Purpose media (HPRG770, Thermo Fisher Scientific), and incubated for 48 hours. 0.5% DMSO was selected as vehicle control to balance the requisite need of DMSO in HepaRG cultures to maintain differentiation (for example, baseline metabolism, proportions of hepatocytes vs. cholangiocytes), while enabling further hepatic receptor pathway activation (for example, PXR and CAR) in response to chemical exposure. 48 hours after plating, the culture medium was replaced with HepaRG Serum-Free Incudtion Media. Cells were exposed to each test chemical in duplicate and maintained in CO2 incubators for another 48 hours. Chemical plates were thawed to room temperature and 200x concentrations of treatment groups were prepared. 8-point conentration-reponse curves were made with the highest exposure at 100 uM, followed by half-log dilutions, all in 0.5% DMSO. Each test plate contained variouse controls, induction positive controls (1mM phenobarbital), cytotoxicity positive controls ([…] aflatoxin B1), vehicle controls (0.5% DMSO), and total lysis controls (0.5% DMSO). […] Fluidigm's 96.96 Dynamic ArrayTM (Fluidigm, Amsterdam, the Netherlands) technology was used for gene expression analyses by quantitative reverse transcription polymerase chain reaction (qRT-PCR, performed by Quintiles/Expression Analysis, Durham, NC)89. […]

Measured: outcome

CC1(C)C(=O)NC(=O)N1CO
inactive: [1] | [2] | [3] | [4] | [5] | [6] | [7]

CCCCc1nc2cccnc2n1Cc1ccc(-c2ccccc2-c2nnn[nH]2)cc1
inactive: [1] | [2] | [3] | [8] | [5] | [9] | [6] | [7]

CN(C)C(=O)NC1(c2ccccc2)CCN(CCC[C@]2(c3ccc(Cl)c(Cl)c3)CCCN(C(=O)c3ccccc3)C2)CC1
inactive: [1] | [2] | [3] | [4] | [5] | [9] | [6] | [7]

CC(=O)S[C@H](C(=O)N[C@H]1Cc2ccccc2[C@H]2CCC[C@@H](C(=O)O)N2C1=O)C(C)C
inactive: [1] | [2] | [3] | [8] | [5]

CCc1nc(N)nc(N)c1-c1ccc(Cl)cc1
inactive: [1] | [2] | [3] | [4] | [8] | [5] | [9] | [6] | [7]

Cc1cn([C@H]2C=C[C@@H](CO)O2)c(=O)[nH]c1=O
inactive: [1] | [2] | [3] | [8] | [5] | [7]

CCCCC(CC)COP(=O)(OCC(CC)CCCC)OCC(CC)CCCC (configuration not stated)
inactive: [1] | [2] | [3] | [5] | [9] | [6]

Cc1cc(Cc2ccc(N)c(C)c2)ccc1N
inactive: [1] | [2] | [3] | [4] | [5] | [9] | [6] | [7]

CC(N)=O
inactive: [1] | [2] | [3] | [4] | [5] | [6] | [7]

Cc1occc(=O)c1O
inactive: [1] | [2] | [3] | [8] | [5] | [9] | [6] | [7]

CN(C)C(=O)NC1(c2ccccc2)CCN(CC[C@@]2(c3ccc(F)c(F)c3)CN(C(=O)c3ccccc3)CCO2)CC1
inactive: [1] | [2] | [3] | [8] | [5] | [9] | [6] | [7]

O=C(O)c1[nH]n(-c2ccc(S(=O)(=O)O)cc2)c(=O)c1N=Nc1ccc(S(=O)(=O)O)cc1
inactive: [1] | [2] | [3] | [4] | [5] | [9] | [6] | [7]

C#CC(O)C(CC)CCCC (configuration not stated)
inactive: [1] | [2] | [3] | [5] | [9] | [6] | [7]

CCOCCOCCO
inactive: [1] | [2] | [3] | [8] | [5] | [9] | [6] | [7]

CC(=O)OCC(COC(C)=O)OC(C)=O
inactive: [1] | [2] | [3] | [4] | [5] | [9] | [6] | [7]

O=C(N[C@@H](c1ccccc1)[C@@H]1CCCCN1)c1cccc(C(F)(F)F)c1Cl
inactive: [1] | [2] | [3] | [4] | [5] | [9] | [6] | [7]

CCCCCCC(CCCCCCCCCCC(=O)OCC(COC(C)=O)OC(C)=O)OC(C)=O (configuration not stated)
inactive: [1] | [2] | [3] | [8] | [5] | [9] | [6] | [10]

OCC(CO)n1cnc(-c2ccc(F)cc2)c1-c1ccnc(Oc2ccccc2)n1
inactive: [1] | [2] | [3] | [4] | [8] | [9] | [6] | [7]

Oc1ccc(O)cc1
inactive: [1] | [2] | [3] | [4] | [8] | [5] | [6]
